The results in this text go back to PubChem BioAssay (EPA / NIEHS).

For experiment [1], the target named is Retinoic acid receptor RXR-alpha (Homo sapiens) (UniProt P19793). Kind of experiment: ATG_RXRa_TRANS: Attagene TRANS-FACTORIAL HepG2 Assay for human Retinoid X Receptor alpha (RXRa) (AID 2283012). The procedure, abridged:
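Cells (HepG2) carried transiently transfected GAL4-responsive reporter units. Following a 24 h chemical incubation, reporter mRNA induction was read via RT-PCR fragment analysis; DMSO served as negative control and baseline.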

The target of experiment [2] is human Retinoid X Receptor beta (RXRb), RXRB (gene 6257) (UniProt P28702). The experiment is described as follows: ATG_RXRb_TRANS: Attagene TRANS-FACTORIAL HepG2 Assay for human Retinoid X Receptor beta (RXRb) (AID 2283013). The procedure, abridged:
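Multiplexed TRANS reporter assay in HepG2; 24 h dosing; reporter mRNA by RT-PCR/CE fluorescence; gain-of-signal relative to DMSO.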

In experiment [3] the target is human Thyroid Receptor alpha (THRa1), THRA (gene 7067) (UniProt P10827). Kind of experiment: ATG_THRa1_TRANS: Attagene TRANS-FACTORIAL HepG2 Assay for human Thyroid Receptor alpha (THRa1) (AID 2283014). The procedure, abridged:
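First, HepG2 cells receive multiple GAL4-UAS reporter units and the chimeric receptor. They are then dosed for 24 h, after which RNA is reverse-transcribed, amplified, labelled, HpaI-cut and sized by capillary electrophoresis; gain relative to DMSO is scored.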

Read-out in experiment [4]: E-selectin (Homo sapiens) (UniProt P16581)
Kind of experiment: BSK_3C_Eselectin: BioMAP Diversity Plus: 3C Assay for Eselectin Biomarker Activity (AID 2283015; active = hit-call score of the fitted dose curve at least 0.9, where 1 is the maximum; inactive = score below 0.9). Conditions: primary human endothelial cells (HUVEC); actives raise or lower the signal. The procedure, abridged:
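Human vascular endothelium from umbilical vein is exposed to test chemicals for 24 h. E-selectin levels are read by ELISA and compared with DMSO controls.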

Read-out in experiment [5]: Interleukin-1 alpha (IL1a), IL1A (gene 3552)
Kind of experiment: BSK_BE3C_IL1a: BioMAP Diversity Plus: BE3C Assay for Interleukin-1 alpha (IL1a) Biomarker Activity (AID 2283016; active = hit-call score of the fitted dose curve at least 0.9, where 1 is the maximum; inactive = score below 0.9). Conditions: primary human bronchial epithelial cells; actives raise or lower the signal. The procedure, abridged: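 Cultures of primary human bronchial epithelial cells receive test chemical. After 24 h, IL-1a is quantified by ELISA, while parallel wells are fixed in TCA and SRB-stained for total protein. Changes in either direction are fitted relative to DMSO.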

Read-out in experiment [6]: Monocyte Chemoattractant Protein-1 (MCP1), CCL2 (gene 6347)
Kind of experiment: BSK_3C_MCP1: BioMAP Diversity Plus: 3C Assay for Monocyte Chemoattractant Protein-1 (MCP1) Biomarker Activity (AID 2283017; active = hit-call score of the fitted dose curve at least 0.9, where 1 is the maximum; inactive = score below 0.9). Conditions: primary human endothelial cells (HUVEC); actives raise or lower the signal. The procedure, abridged:
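Endothelial cells from human umbilical vein are dosed with chemical, cultured 24 h, then assayed for MCP-1 by ELISA; both increases and decreases are modelled against DMSO controls.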

Read-out in experiment [7]: Monocyte Chemoattractant Protein-1 (MCP1), CCL2 (gene 6347)
Kind of experiment: BSK_4H_MCP1: BioMAP Diversity Plus: 4H Assay for Monocyte Chemoattractant Protein-1 (MCP1) Biomarker Activity (AID 2283018; active = hit-call score of the fitted dose curve at least 0.9, where 1 is the maximum; inactive = score below 0.9). Conditions: primary human endothelial cells (HUVEC); actives raise or lower the signal. The procedure, abridged:
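Readout: MCP-1 ELISA on compound-treated HUVEC, sampled 24 h post-dosing. Baseline and negative control DMSO; bidirectional fit. Overt toxicity checked alongside by sulforhodamine B protein staining at time of biomarker measurement.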

Read-out in experiment [8]: Human Leukocyte Antigen - DR isotype (HLADR), HLA-DRA (gene 3122)
The experiment is described as follows: BSK_3C_HLADR: BioMAP Diversity Plus: 3C Assay for Human Leukocyte Antigen - DR isotype (HLADR) Biomarker Activity (AID 2283019; active = hit-call score of the fitted dose curve at least 0.9, where 1 is the maximum; inactive = score below 0.9). Conditions: primary human endothelial cells (HUVEC); actives raise or lower the signal. The procedure, abridged: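 Endothelial cells from human umbilical vein are treated with test chemical; after 24 h, HLA-DR levels are measured by ELISA. Data are fitted in both directions using DMSO as the baseline.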

Read-out in experiment [9]: Interleukin-8 (IL8), CXCL8 (gene 3576)
The experiment is described as follows: BSK_3C_IL8: BioMAP Diversity Plus: 3C Assay for Interleukin-8 (IL8) Biomarker Activity (AID 2283020; active = hit-call score of the fitted dose curve at least 0.9, where 1 is the maximum; inactive = score below 0.9). Conditions: primary human endothelial cells (HUVEC); actives raise or lower the signal. The procedure, abridged:
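Human vascular endothelial cells (umbilical vein) in the 3C system; IL-8 level detected by ELISA at 24 h post-dose, with DMSO as baseline.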

Read-out in experiment [10]: Monokine induced gamma interferon (MIG), CXCL9 (gene 4283)
The experiment is described as follows: BSK_3C_MIG: BioMAP Diversity Plus: 3C Assay for Monokine induced gamma interferon (MIG) Biomarker Activity (AID 2283021; active = hit-call score of the fitted dose curve at least 0.9, where 1 is the maximum; inactive = score below 0.9;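 note: MIG protein level measured by immunoassay in the treated endothelial cultures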). Conditions: primary human endothelial cells (HUVEC); actives raise or lower the signal. The procedure, abridged:
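After 24 h of treatment, human umbilical vein endothelial cultures (3C system) had their MIG biomarker level determined by ELISA, with DMSO serving as negative control.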

For experiment [11], the target named is human Vitamin D Receptor (VDR), VDR (gene 7421) (UniProt P11473). The experiment is described as follows: ATG_VDR_TRANS: Attagene TRANS-FACTORIAL HepG2 Assay for human Vitamin D Receptor (VDR) (AID 2283022). The procedure, abridged:
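Fluorescence of labelled reporter cDNA fragments, resolved by capillary electrophoresis, gives mRNA induction after 24 h treatment of HepG2 cells carrying transfected Gal4-fusion reporter units. Activity is fitted in the positive direction with DMSO as baseline.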

Experiment [12] can be described thus: BSK_3C_SRB: Viability Assessment in the BioMAP Diversity Plus: 3C Assay (AID 2283023; active = hit-call score of the fitted dose curve at least 0.9, where 1 is the maximum; inactive = score below 0.9;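 note: cells read 24 h after compound dosing; fitted both ways against DMSO so a hit may be signal rise or drop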). Conditions: primary human endothelial cells (HUVEC). The procedure, abridged: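 Cells were dosed with chemical, cultured 24 h, fixed with 10% TCA, stained with 0.1% SRB and read at 560 nm. Human umbilical vein endothelium was used; DMSO served as negative control and baseline.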

Read-out in experiment [13]: Matrix Metallopeptidase 1 (MMP1), MMP1 (gene 4312)
The experiment is described as follows: BSK_BE3C_MMP1: BioMAP Diversity Plus: BE3C Assay for Matrix Metallopeptidase 1 (MMP1) Biomarker Activity (AID 2283024; active = hit-call score of the fitted dose curve at least 0.9, where 1 is the maximum; inactive = score below 0.9). Conditions: primary human bronchial epithelial cells; actives raise or lower the signal. The procedure, abridged:
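Dose cells, wait 24 h, run MMP1 ELISA; cells are human bronchial epithelial primaries. Both increases and decreases relative to DMSO counted.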

Read-out in experiment [14]: Pselectin, SELP (gene 6403)
Kind of experiment: BSK_4H_Pselectin: BioMAP Diversity Plus: 4H Assay for Pselectin Biomarker Activity (AID 2283026; active = hit-call score of the fitted dose curve at least 0.9, where 1 is the maximum; inactive = score below 0.9). Conditions: primary human endothelial cells (HUVEC); actives raise or lower the signal. The procedure, abridged:
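Human vascular endothelium from umbilical vein; P-selectin measured by ELISA at 24 h post-dose, with cytotoxicity checked by sulforhodamine B total-protein staining in parallel cultures (0.1% SRB after 10% TCA fixation, read at 560 nm).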

A short description of experiment [15]: BSK_4H_SRB: Viability Assessment in the BioMAP Diversity Plus: 4H Assay (AID 2283027; active = hit-call score of the fitted dose curve at least 0.9, where 1 is the maximum; inactive = score below 0.9;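 note: cells exposed to compound for 24 h before staining; curves fitted both ways versus DMSO so AC50 may be loss or gain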). Conditions: primary human endothelial cells (HUVEC). The procedure, abridged:
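Absorbance at 560 nm of SRB-stained total protein served as the viability read-out in confluent primary human umbilical vein endothelium 24 h after chemical treatment. Curves were fitted bidirectionally against DMSO as negative control.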

Experiment [16] is described as follows: BSK_BE3C_SRB: Viability Assessment in the BioMAP Diversity Plus: BE3C Assay (AID 2283028; active = hit-call score of the fitted dose curve at least 0.9, where 1 is the maximum; inactive = score below 0.9;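 note: fitted both ways so AC50 may mark signal gain or loss versus DMSO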). Conditions: primary human bronchial epithelial cells. The procedure, abridged:
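Overt cytotoxicity was assessed as total protein in confluent human primary bronchial epithelial cultures 24 h after chemical addition, using 0.1% sulforhodamine B staining read at 560 nm.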

Read-out in experiment [17]: Urokinase-type plasminogen activator receptor (uPAR), PLAUR (gene 5329)
The experiment is described as follows: BSK_4H_uPAR: BioMAP Diversity Plus: 4H Assay for Urokinase-type plasminogen activator receptor (uPAR) Biomarker Activity (AID 2283030; active = hit-call score of the fitted dose curve at least 0.9, where 1 is the maximum; inactive = score below 0.9). Conditions: primary human endothelial cells (HUVEC); actives raise or lower the signal. The procedure, abridged: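 Chemicals are dosed onto human vascular endothelial primary cells (umbilical vein). After 24 h, uPAR is read by ELISA. Gain or loss of signal is fitted relative to DMSO.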

Read-out in experiment [18]: Human Leukocyte Antigen - DR isotype (HLADR), HLA-DRA (gene 3122)
Kind of experiment: BSK_BE3C_HLADR: BioMAP Diversity Plus: BE3C Assay for Human Leukocyte Antigen - DR isotype (HLADR) Biomarker Activity (AID 2283032; active = hit-call score of the fitted dose curve at least 0.9, where 1 is the maximum; inactive = score below 0.9). Conditions: primary human bronchial epithelial cells; actives raise or lower the signal. The procedure, abridged: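 Signal came from an ELISA for HLA-DR in human bronchial epithelial primary cells harvested 24 h after treatment; gain- and loss-of-signal fitting used DMSO controls as reference.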

Read-out in experiment [19]: Vascular cell adhesion molecule 1 (VCAM1), VCAM1 (gene 7412)
The experiment is described as follows: BSK_4H_VCAM1: BioMAP Diversity Plus: 4H Assay for Vascular cell adhesion molecule 1 (VCAM1) Biomarker Activity (AID 2283033; active = hit-call score of the fitted dose curve at least 0.9, where 1 is the maximum; inactive = score below 0.9). Conditions: primary human endothelial cells (HUVEC); actives raise or lower the signal. The procedure, abridged: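 Endpoint derived from bidirectional fitting against DMSO controls of VCAM-1 ELISA signal in umbilical vein endothelial cells sampled at 24 h following treatment.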

Inconclusive results are not listed. Active and inactive are the calls of the source. Rule for the calls, unless noted: active = hit-call score of the fitted dose curve at least 0.9, where 1 is the maximum; inconclusive = response in the unintended direction; inactive = score below 0.9.

Chain of Retinoic acid receptor RXR-alpha (Homo sapiens) (P19793 whole entry, looked up, the tested form may be a part): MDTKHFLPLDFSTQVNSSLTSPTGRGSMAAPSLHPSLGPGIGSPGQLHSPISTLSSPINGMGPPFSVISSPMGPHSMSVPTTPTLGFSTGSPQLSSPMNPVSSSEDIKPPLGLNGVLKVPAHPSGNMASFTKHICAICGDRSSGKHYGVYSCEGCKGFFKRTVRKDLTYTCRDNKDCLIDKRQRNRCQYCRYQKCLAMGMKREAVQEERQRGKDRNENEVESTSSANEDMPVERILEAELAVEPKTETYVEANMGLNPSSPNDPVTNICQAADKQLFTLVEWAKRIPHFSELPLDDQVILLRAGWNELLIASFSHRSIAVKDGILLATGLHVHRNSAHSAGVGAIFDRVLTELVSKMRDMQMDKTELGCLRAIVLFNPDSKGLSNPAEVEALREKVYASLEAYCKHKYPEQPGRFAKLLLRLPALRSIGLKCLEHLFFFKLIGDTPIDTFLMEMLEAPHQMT
Chain of human Thyroid Receptor alpha (THRa1), THRA (gene 7067) (P10827 whole entry, looked up, the tested form may be a part): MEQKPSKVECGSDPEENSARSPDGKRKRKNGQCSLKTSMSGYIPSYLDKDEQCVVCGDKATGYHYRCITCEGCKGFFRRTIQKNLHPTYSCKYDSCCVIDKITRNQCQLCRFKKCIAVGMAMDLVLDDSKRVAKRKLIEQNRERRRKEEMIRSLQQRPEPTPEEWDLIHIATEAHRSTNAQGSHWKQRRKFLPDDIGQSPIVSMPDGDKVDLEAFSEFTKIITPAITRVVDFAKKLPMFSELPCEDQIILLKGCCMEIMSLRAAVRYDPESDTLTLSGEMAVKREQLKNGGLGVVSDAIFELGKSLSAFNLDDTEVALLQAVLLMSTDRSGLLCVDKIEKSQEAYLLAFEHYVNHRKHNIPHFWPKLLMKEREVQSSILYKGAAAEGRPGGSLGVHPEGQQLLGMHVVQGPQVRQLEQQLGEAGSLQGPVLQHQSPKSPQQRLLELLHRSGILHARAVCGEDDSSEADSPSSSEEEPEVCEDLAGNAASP
Chain of human Retinoid X Receptor beta (RXRb), RXRB (gene 6257) (P28702 whole entry, looked up): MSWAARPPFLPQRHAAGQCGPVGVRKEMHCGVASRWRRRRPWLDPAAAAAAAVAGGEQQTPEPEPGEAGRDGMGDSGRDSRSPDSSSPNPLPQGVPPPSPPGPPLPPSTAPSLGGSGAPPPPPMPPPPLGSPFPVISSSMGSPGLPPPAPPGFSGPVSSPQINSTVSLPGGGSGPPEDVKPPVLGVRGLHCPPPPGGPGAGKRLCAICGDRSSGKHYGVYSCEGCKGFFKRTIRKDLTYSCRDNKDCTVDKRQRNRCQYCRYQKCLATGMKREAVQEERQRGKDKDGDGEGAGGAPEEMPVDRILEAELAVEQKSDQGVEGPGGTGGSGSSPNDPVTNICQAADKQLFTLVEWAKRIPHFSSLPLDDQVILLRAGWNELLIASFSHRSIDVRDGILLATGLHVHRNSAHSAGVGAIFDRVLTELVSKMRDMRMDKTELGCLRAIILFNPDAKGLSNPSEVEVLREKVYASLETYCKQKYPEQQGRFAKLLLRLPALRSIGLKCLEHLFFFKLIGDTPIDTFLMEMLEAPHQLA
Chain of human Vitamin D Receptor (VDR), VDR (gene 7421) (P11473 whole entry, looked up, the tested form may be a part): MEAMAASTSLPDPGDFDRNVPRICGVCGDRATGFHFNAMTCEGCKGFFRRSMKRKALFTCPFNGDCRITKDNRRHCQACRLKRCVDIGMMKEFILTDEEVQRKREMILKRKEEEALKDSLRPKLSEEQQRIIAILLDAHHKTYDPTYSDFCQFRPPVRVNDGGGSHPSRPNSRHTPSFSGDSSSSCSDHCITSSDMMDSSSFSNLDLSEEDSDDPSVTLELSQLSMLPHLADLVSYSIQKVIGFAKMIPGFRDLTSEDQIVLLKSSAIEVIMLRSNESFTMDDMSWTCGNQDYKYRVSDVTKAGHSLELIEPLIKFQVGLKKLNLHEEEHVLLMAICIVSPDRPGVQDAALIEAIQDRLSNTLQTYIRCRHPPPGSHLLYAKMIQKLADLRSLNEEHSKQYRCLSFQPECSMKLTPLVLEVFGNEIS
Chain of E-selectin (Homo sapiens) (P16581 whole entry, looked up): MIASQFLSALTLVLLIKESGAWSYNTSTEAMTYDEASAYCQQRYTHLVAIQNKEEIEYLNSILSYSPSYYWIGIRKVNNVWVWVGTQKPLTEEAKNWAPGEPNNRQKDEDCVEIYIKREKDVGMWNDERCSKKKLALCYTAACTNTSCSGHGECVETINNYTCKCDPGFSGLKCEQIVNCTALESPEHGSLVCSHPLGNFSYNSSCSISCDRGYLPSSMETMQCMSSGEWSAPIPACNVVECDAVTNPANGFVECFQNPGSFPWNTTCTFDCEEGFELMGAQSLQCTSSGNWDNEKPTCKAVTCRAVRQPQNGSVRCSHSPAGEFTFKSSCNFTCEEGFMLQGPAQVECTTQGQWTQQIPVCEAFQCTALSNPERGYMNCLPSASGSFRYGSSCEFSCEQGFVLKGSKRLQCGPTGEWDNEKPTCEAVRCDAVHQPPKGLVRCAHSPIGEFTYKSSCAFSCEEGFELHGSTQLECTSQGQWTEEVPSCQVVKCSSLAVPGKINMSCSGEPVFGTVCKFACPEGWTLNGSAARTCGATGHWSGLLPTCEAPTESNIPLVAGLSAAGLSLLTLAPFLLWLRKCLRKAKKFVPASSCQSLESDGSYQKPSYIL

For the molecule `CC(=O)Oc1ccc(C)cc1`, the call in [1] and in experiment [2] was inactive.

Take `CC(C)(C)C1CCCCC1=O` (centres undefined): the molecule was called inactive in experiment [1] and in experiment [3]. In [2], the AC50 (commonly the concentration giving half of the maximal activity seen) is 91.4 µM (active).

On to `Oc1ccc(Cl)cc1Cc1cc(Cl)ccc1O`, for which the molecule was classed as inactive in experiment [1] and in [3]. Also, the AC50 in experiment [2] is 6.46 µM (active).

Turning to `CC(=O)c1ccc2c(c1)CCCC2`, the outcome in experiment [1] and in experiment [3] was inactive. In addition, in experiment [2], the AC50 is 42.9 µM (active).

Consider `CC(C)C1=CC2=CC[C@@H]3[C@](C)(CCC[C@@]3(C)C(=O)O)[C@H]2CC1`, for which the molecule was called inactive in [1], in [2] and in experiment [3].

With `O=C1CCCCCCCCCCCCCCCO1`, the result in experiment [1] and in experiment [3] was inactive. Moreover, the AC50 in experiment [2] was 70.4 µM (active).

For the molecule `CCC(C)OC(=O)c1ccc(O)cc1` (centres undefined), the outcome in experiment [1] and in [3] was inactive. Besides, the AC50 in [2] is 70.8 µM (active).

Consider `CCCCCCCCCCCCCCCC[N+](C)(C)CC`, for which the call in experiment [1], in experiment [11] and in [17] was inactive. Further, the AC50 in [2] was 13 µM (active); in experiment [3] it was 12.1 µM (active); in experiment [4] it was 3.48 µM (active); in experiment [5], 7.31 µM (active); in [6], 2.66 µM (active); in [7], 0.845 µM (active). Also, the AC50 in [8] is 0.932 µM (active); in experiment [9], 3.73 µM (active); in experiment [10], 4.05 µM (active); in [12], 0.697 µM (active); in experiment [13], 3.2 µM (active); in [14] it was 6.2 µM (active). Besides, the AC50 in experiment [15] was 1.57 µM (active); in [16], 5.12 µM (active); in experiment [18] it was 2.28 µM (active); in [19] it was 1.9 µM (active).
